From PubChem BioAssay
Rows were chosen to be rich in hits. Some 2.8% of all compounds tested hit in one or more screens of this group.
HIF-2a inh = blocks HIF-2a reporter activity. actives 0.72% (n = 360,000). 786-0 RCC cells HIF-2a reporter, luciferase luminescence, overnight. inhibition, % at 18.8 µM;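 active = inhibition of the luminescence signal of 40% or more relative to plate controls, in a single-dose primary screen at 18.75 µM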
TRPM1 prom inh = inhibitors of MITF-driven TRPM1 promoter in melanoma cells; SK-MEL-5 TRPM1 promoter luciferase, 24 h; inhibition, % at 12.5 µM; actives 0.83% (n = 330,000);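 active = mean inhibition across replicates of 60% or more, whatever share of single replicates reaches that level; inconclusive = some that reach 60%, reason not given; inactive = mean inhibition across replicates below 60%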
KKLEB tox = CF airway cell cytotoxicity counter-screen; actives 0.36% (n = 360,000); activity change (cytotoxicity), % at 5 µM; KKLEB CF airway cells viability, ATPlite luminescence, overnight; hits give low values; cells stimulated with P. aeruginosa culture filtrate;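 active = corrected activity change at or below -50% at 5 µM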
Shn3 3UTR inh = reduces Shn3 3'UTR luciferase signal in osteoblasts | Clone20 osteoblast Shn3 3'UTR firefly luciferase, 24 h | inhibition, % at 12.5 µM | actives 0.52% (n = 360,000) | AID 588674;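 active = mean inhibition of at least 75% with every replicate also reaching 75%; inconclusive = mean inhibition at least 75% but some replicate below; inactive = mean inhibition below 75%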
CF NFkB inh = cystic fibrosis NF-kB activation inhibition; actives 0.86% (n = 360,000); KKLEB NF-kB-GFP reporter, PAF-induced, GFP fluorescence overnight; AID 588850; inhibition, % at 5 µM;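 active = at least 50% inhibition at 5 µM, scaled per plate between neutral and stimulator controls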;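 note: PAF is a Pseudomonas aeruginosa culture filtrate used as stimulus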
Peg3 prom inh-1 = Peg3 promoter activity inhibition; HeLa PEG-Prom luciferase reporter, luminescence, overnight; inhibition, % at 20 µM; actives 1.7% (n = 360,000);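 active = inhibition of at least 50% at 20 µM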
Peg3 prom inh-2 = Peg3 promoter inhibition confirmation; inhibition, % at 20 µM; actives 84% (n = 1,300); shares compounds with Peg3 prom inh-1; HeLa PEG-Prom luciferase reporter, luminescence, overnight;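 active = at 20 µM dose, 40% or more inhibition averaged across four replicates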
Of the large screens only hits and unclear results are named; the others gave an inactive call (follow-up assays come after a bar, where shown).

CCCCCCCCCC[N+](C)(C)CC/C=C1/c2ccccc2Sc2ccc(Cl)cc21	HIF-2a inh 49, Shn3 3UTR inh 87, Peg3 prom inh-1 108 | Peg3 prom inh-2 100
Cc1ccc(S(=O)(=O)c2ccc(C)cc2)cc1	none
O=C1/C(=C\c2cccc(O)c2O)SC(=S)N1Cc1ccccc1	Peg3 prom inh-1 66 | Peg3 prom inh-2 62
NC(=O)c1ccccc1NC(=O)Nc1ccc(F)c(Cl)c1	none
COc1ccc(CCNc2ccc(C(CC(N)=O)NC(=O)c3ccc(Br)cc3)cc2[N+](=O)[O-])cc1 (stereo not drawn)	Peg3 prom inh-1 69 | Peg3 prom inh-2 inactive
Cc1ccc2cccc(OCC(=O)Nc3cccc(S(=O)(=O)N4CCCC4)c3)c2n1	Peg3 prom inh-1 64 | Peg3 prom inh-2 64
Oc1[nH]c2c(Cl)cc(Cl)cc2c1N=NC(=S)NCC1CCCO1 (stereo not drawn)	Peg3 prom inh-1 97 | Peg3 prom inh-2 inactive
O=C(CCCN1C(=O)/C(=C/c2ccccc2Cl)SC1=S)NNC(=O)c1ccc(Cl)cc1	HIF-2a inh 73, Peg3 prom inh-1 64 | Peg3 prom inh-2 45
CC(C)N1C/C(=C/c2ccsc2)C(=O)/C(=C/c2ccsc2)C1	TRPM1 prom inh 101, Peg3 prom inh-1 103 | Peg3 prom inh-2 inactive
O=C(/C=C/c1ccc2ccccc2n1)N1CCN(S(=O)(=O)c2ccccc2F)CC1	Peg3 prom inh-1 50 | Peg3 prom inh-2 inactive
C=CCn1c[n+](CC(=O)c2ccc(Br)s2)c2ccccc21	none
O=C(NCC1CCCO1)C(c1ccc(F)cc1)N(C(=O)Cn1nnc(-c2ccc(F)cc2)n1)c1cccc(O)c1 (stereo not drawn)	Peg3 prom inh-1 56 | Peg3 prom inh-2 51
Cc1ccccc1CNS(=O)(=O)c1c(C)[nH]c(C)c1C(=O)N1CCCCC1	none
CC(C)CC(N)c1csc(Nc2ccc(C(=O)c3ccccc3)cc2)n1 (stereo not drawn)	Peg3 prom inh-1 53 (no result: TRPM1 prom inh) | Peg3 prom inh-2 94
CN(C)CCCN1c2ccccc2Sc2ccc3ccccc3c21	Peg3 prom inh-1 61 | Peg3 prom inh-2 98
CCc1ccc(C2=NN(CCC(=O)NC(C)c3ccc4c(c3)OCCO4)C(=O)CC2)cc1 (stereo not drawn)	none
NC(=O)CC(NC(=O)Cc1cccc2ccccc12)c1ccc(NC2CCCCC2)c([N+](=O)[O-])c1 (stereo not drawn)	Peg3 prom inh-1 78 | Peg3 prom inh-2 inactive
COc1ccc(S(=O)(=O)/N=C2\C=C(Nc3ccc(O)cc3)C(=O)c3ccccc32)cc1	TRPM1 prom inh 99, KKLEB tox -74, Shn3 3UTR inh 97, CF NFkB inh 101, Peg3 prom inh-1 104 | Peg3 prom inh-2 98
Nc1c(C(=O)N2CCCCCC2)oc2ccccc12	none
CC(=NNC(=S)N1CCCCCC1)c1cccc2cccnc12	Shn3 3UTR inh inconclusive
COc1cccc(CNC(=O)CCSCc2ccccc2F)c1	none
C[C@@H]1CCCCCCCCC(=O)OCCN(C(=O)OC(C)(C)C)[C@H](C)CCCCCCCCC(=O)OCCN1C(=O)OC(C)(C)C	none
CC(=O)NC(C)(c1ccccc1)c1nc(-c2cncnc2)cs1 (stereo not drawn)	none (no result: TRPM1 prom inh)
C[C@H]1[C@H](c2ccccc2)C[C@@H](C(=O)O)C1(C)C	none
COc1ccc2sc3cccc(NCCN(C)C)c3c(=O)c2c1	Peg3 prom inh-1 97 (no result: TRPM1 prom inh) | Peg3 prom inh-2 66
CCc1nccn1CCC(=O)NC1CCCc2c1cnn2-c1ccc(F)cc1F (stereo not drawn)	none
CC(C)(C)OC(=O)[C@H](Cc1ccccc1)NC(=O)c1[nH]cnc1C(=O)Nc1ccc(Cl)cc1	Peg3 prom inh-1 85 | Peg3 prom inh-2 inactive
O=c1c2c3c(sc2nc(N2CCNCC2)n1CCc1ccccc1)CCCCC3	TRPM1 prom inh 69, Peg3 prom inh-1 105 | Peg3 prom inh-2 96
O=C(CCl)N1c2ccccc2Sc2ccc3ccccc3c21	Peg3 prom inh-1 107 (no result: TRPM1 prom inh) | Peg3 prom inh-2 100
CC(C)(C)CNC(=O)c1cccc2c1C(=O)c1ccc(-c3cc4ccccc4o3)cc1S2(=O)=O	none
COC(=O)c1ccc(OCC2c3cc(OC)c(OC)cc3CCN2C(=O)c2ccco2)cc1 (stereo not drawn)	Peg3 prom inh-1 60 | Peg3 prom inh-2 45
O=C(c1ccc(Cl)c(S(=O)(=O)N2CCCCC2)c1)N1CCCC(C(F)(F)F)C1 (stereo not drawn)	none
O=C(N/N=C\c1ccccc1)c1ccccc1-n1cccc1	none
O=C(O)c1ccc(CN2C(=O)c3cccc4c([N+](=O)[O-])ccc(c34)C2=O)cc1	Peg3 prom inh-1 103 | Peg3 prom inh-2 90
O=C(COC(=O)COc1ccc(Cl)cc1Cl)NC1CCS(=O)(=O)C1 (stereo not drawn)	none
CCOC(=O)c1cc2c(=O)n3ccccc3nc2n(CCOC)c1=NC(=O)c1c(-c2c(F)cccc2Cl)noc1C	Peg3 prom inh-1 53 | Peg3 prom inh-2 inactive
COc1ccc(N(C(=O)Cn2nnc(-c3ccc(F)cc3)n2)C(C)C(=O)NC2CCCC2)cc1 (stereo not drawn)	none
CC(=O)Nc1cccc(-c2cc(NC=O)c3ncc(-c4ccc(C(C)=O)cc4)n3c2)c1	Peg3 prom inh-1 54 (no result: TRPM1 prom inh) | Peg3 prom inh-2 56
C/C(=N\NC(=O)c1c(C)nc2ccccn12)c1ccc(O)cc1O	Peg3 prom inh-1 52 | Peg3 prom inh-2 60
CS(=O)(=O)N1CCC(C(=O)NCc2ccc(Cl)cc2)CC1	none
COc1ccc(-c2nc3ccccc3s2)cc1O	KKLEB tox -54, Peg3 prom inh-1 55 | Peg3 prom inh-2 inactive
C[C@@H]1CN([C@H](C)CO)C(=O)c2cc(NC(=O)Nc3ccc(C(F)(F)F)cc3)ccc2O[C@H]1CN(C)Cc1ccc(Cl)c(Cl)c1	none
Cc1cc(N/N=C/c2ccccc2O)c2ccccc2n1	none
CCN(CC)c1ccc2nc3ccc(N)cc3[n+](-c3ccccc3)c2c1	TRPM1 prom inh 93, Shn3 3UTR inh 90, Peg3 prom inh-1 89 | Peg3 prom inh-2 72
CCOc1ccc2nc(NC(=O)C34CC5CC(CC(NC(C)=O)(C5)C3)C4)sc2c1	none
Cc1cccc(CN2C(=O)[C@H]3Cc4c([nH]c5ccccc45)C(C)(C)N3C2=O)c1	Peg3 prom inh-1 60 | Peg3 prom inh-2 49
O=C1/C(=C/c2ccccc2Cl)SC(=S)N1CCCC(=O)N(CCO)c1ccccc1	HIF-2a inh 71, Peg3 prom inh-1 67 | Peg3 prom inh-2 91
C/C(=N\NC(=O)c1cc(Br)ccc1O)c1ccccn1	none
O=C(O)c1sccc1Oc1ccc(NS(=O)(=O)c2ccccc2)cc1	none
